The target of the first assay is T1, Proteasome subunit beta (Trypanosoma cruzi) (UniProt O96673).
T1 sequence (whole entry): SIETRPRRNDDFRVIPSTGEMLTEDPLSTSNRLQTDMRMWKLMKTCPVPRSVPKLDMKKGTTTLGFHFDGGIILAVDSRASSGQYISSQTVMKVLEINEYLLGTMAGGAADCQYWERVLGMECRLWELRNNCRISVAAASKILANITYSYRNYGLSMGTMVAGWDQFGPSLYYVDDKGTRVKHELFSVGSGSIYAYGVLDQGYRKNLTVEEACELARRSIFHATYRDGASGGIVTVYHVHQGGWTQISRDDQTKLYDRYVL
In words: Trypanosoma cruzi proteasome chymotrypsin-like activity (TcProtChymo) assay. In kind it is functional. Set-up: scale not given: in the data most compounds retested in dose-response had high values. The following applies: 9.37 µM.
As for `Cc1ccc2c(c1)CN(C(=O)C1CCCCC1)C(CN(C)C)CO2` (stereo not given), the Percent Effect amounted to 12%.

`O=C(O)c1cc2c(nc1O)CC(c1cccs1)CC2=O` (stereo not given): the Percent Effect was 15.9%.

Take `Cc1nc(N2CCCC2)nc2c1CCN(C(=O)C1CCCC1)CC2`: the Percent Effect was 15.2%.

With `Cc1ccc(CC(=O)NCCCNS(C)(=O)=O)cc1`, the Percent Effect came to 14.8%.

On to `CSCC(CCO)NC(=O)Nc1cc(C)ccc1C` (stereo not given), for which the Percent Effect was determined as 15.3%.

For `COC(=O)c1sccc1S(=O)(=O)N1CCC(Oc2ncccc2Cl)CC1`, the Percent Effect amounted to 3.02%.

Consider `Cc1cc(-c2cnn(CCNC(=O)C3CCCO3)c2C2CC2)on1` (stereo not given), for which the Percent Effect was 3.59%.

Take `Cc1ccc(NS(=O)(=O)CC2=NC(=O)n3cccc3C2=O)cc1`: the Percent Effect turned out to be 3.7%.

For the compound `CCS(=O)(=O)N1CCc2ccc(NC(=O)Nc3ccc(F)cc3F)cc21`, the Percent Effect amounted to 23%.

Turning to `Cc1csc(C2CCCN(C(=O)c3cnc[nH]3)C2)n1` (stereo not given), the Percent Effect was 3.42%.

As for `O=C(c1ccc[nH]1)N1CCc2c(COCC3CC3)cncc2C1`, the Percent Effect was 29.1%.

Take `CC(C)c1nn(C)c(N(C)C)c1CNCc1ccccc1CN(C)C`: the Percent Effect is 7.85%.

With `c1ccc(-c2noc(CN3CCC(c4ccn[nH]4)CC3)n2)cc1`, the Percent Effect came out at 21.9%.

As to `Cc1ccc(C)c(NC(=O)N(C)Cc2cnn(C)c2)c1`, the Percent Effect amounted to 11.3%.

Regarding `COc1ccc(CN(Cc2cncn2C)CC2CCCO2)cc1OC` (stereo not given), the Percent Effect was 9.52%.

For the compound `CN(C)C(=O)CC1CC2(CCN(C(=O)N(C)C)CC2)Oc2ccccc21` (stereo not given), the Percent Effect is 9.53%.

`Cc1noc(C)c1C(=O)NCC(C)N(C)C` (stereo not given): the Percent Effect stood at 21.5%.

With `COc1ccc2c(c1)CC(NC(=O)NCc1cccs1)CO2` (stereo not given), the Percent Effect came out at 5.4%.

On to `Cc1cc(C)n(CC2CCCN2C(=O)c2ccc3c(c2)nnn3C)n1` (stereo not given), for which the Percent Effect was 14.9%.

Take `O=C1[C@@H]2CCN(Cc3ccoc3)C[C@@H]2OCCN1Cc1cccnc1`: the Percent Effect stood at 11.4%.

For the compound `CCc1nnc(CN(C)c2nc(C(C)C)nc3c2cnn3C)o1`, the Percent Effect turned out to be 16.8%.

Regarding `CCOC(=O)NC(CNC(=O)CCc1ccccn1)CC(C)C` (stereo not given), the Percent Effect came to 4.72%.

`CC(C)c1nn(C)c(N(C)C)c1CNCCC(=O)NC1CCCC1`: the Percent Effect is 13.4%.

On to `Cc1cnn(CC2CCCN2C(=O)c2cnc3n[nH]c(C)c3c2)c1` (stereo not given), for which the Percent Effect turned out to be 7.55%.

In the case of `O=C(c1ccnnc1)N1C[C@H]2CCC[C@@]2(COCC2CCOCC2)C1`, the Percent Effect worked out at 9.04%.

Turning to `Cc1nccn1CC1CCCN1S(=O)(=O)Cc1ccccc1` (stereo not given), the Percent Effect was -0.573%.

Turning to `CC(C)c1n[nH]c(C2CN(C(=O)CCn3ccccc3=O)CCO2)n1` (stereo not given), the Percent Effect amounted to 2.92%.

Consider `Cc1ccc(C(NC(=O)CC2CCN(C(C)C)CC2)C(=O)O)cc1` (stereo not given), for which the Percent Effect is 1.55%.

`c1ccc(-c2nnn3c2COC(CNCC2CCOCC2)C3)cc1` (stereo not given): the Percent Effect was 0.0881%.

As to `O=C(c1cncc(N2CCC3(CCNCC3)CC2)n1)N1CCCC1`, the Percent Effect worked out at 23.7%.

For the compound `Cc1cc(NC(=O)NCCc2cccs2)n(C)n1`, the Percent Effect was found to be 23.3%.

Turning to `Cc1nc(-c2ccco2)ccc1C(=O)N1CCCC1Cn1cccn1` (stereo not given), the Percent Effect amounted to 13.4%.

Turning to `CCOCC1CN(C(=O)CS(C)(=O)=O)Cc2cnn(C)c21` (stereo not given), the Percent Effect was determined as 4.27%.

As for `O=C1CC(c2ccccc2F)c2c(n3ccsc3nc2=O)N1` (stereo not given), the Percent Effect came out at 7.76%.

As for `O=C(c1cccnc1-n1cccn1)N1CCN(CC2CC2)CC1`, the Percent Effect turned out to be 13.1%.

As to `COc1cc(C(=O)N(Cc2cnn(C)c2)C(C)C)ccc1OCC(N)=O`, the Percent Effect was found to be 10.4%.

In the case of `Cc1nn(C)c(C)c1C1CCCN1CC(=O)NC(C1CC1)C1CC1` (stereo not given), the Percent Effect was -3.06%.

In the case of `Cc1nc(C2CCCN(C(=O)c3cccc4c3OCO4)C2)no1` (stereo not given), the Percent Effect was 19.9%.

For `COCCNC(=O)C(C)n1cc(Br)cn1` (stereo not given), the Percent Effect turned out to be 13.1%.

Turning to `Cc1nc(CN2CCOC(c3nc(C(C)C)n[nH]3)C2)oc1C` (stereo not given), the Percent Effect was 1.72%.

For the next assay, the species on record is Homo sapiens. In words: To identify inhibition of the IFN signalling (Jak-Stat) pathway via expression of an eGFP reporter gene under the control of an IFN-stimulated response element (ISRE) containing MxA promoter. Format: functional. Set-up: scale not given: direction of the effect not stated beside the values. The note with it: 30 µM.
As for `Cc1ccc2c(c1)CN(C(=O)C1CCCCC1)C(CN(C)C)CO2` (stereo not given), the Percent Effect worked out at 8.85%.

Regarding `O=C(O)c1cc2c(nc1O)CC(c1cccs1)CC2=O` (stereo not given), the Percent Effect is -5.05%.

As for `Cc1nc(N2CCCC2)nc2c1CCN(C(=O)C1CCCC1)CC2`, the Percent Effect is -11.3%.

With `Cc1ccc(CC(=O)NCCCNS(C)(=O)=O)cc1`, the Percent Effect is -1.21%.

For the compound `CSCC(CCO)NC(=O)Nc1cc(C)ccc1C` (stereo not given), the Percent Effect was 5.34%.

`COC(=O)c1sccc1S(=O)(=O)N1CCC(Oc2ncccc2Cl)CC1`: the Percent Effect is 35.1%.

In the case of `Cc1cc(-c2cnn(CCNC(=O)C3CCCO3)c2C2CC2)on1` (stereo not given), the Percent Effect stood at 0.87%.

On to `Cc1ccc(NS(=O)(=O)CC2=NC(=O)n3cccc3C2=O)cc1`, for which the Percent Effect is -2.44%.

Take `CCS(=O)(=O)N1CCc2ccc(NC(=O)Nc3ccc(F)cc3F)cc21`: the Percent Effect was -1.71%.

Regarding `Cc1csc(C2CCCN(C(=O)c3cnc[nH]3)C2)n1` (stereo not given), the Percent Effect was 32.5%.

`O=C(c1ccc[nH]1)N1CCc2c(COCC3CC3)cncc2C1`: the Percent Effect was found to be 0.5%.

On to `CC(C)c1nn(C)c(N(C)C)c1CNCc1ccccc1CN(C)C`, for which the Percent Effect was -8.54%.

As to `c1ccc(-c2noc(CN3CCC(c4ccn[nH]4)CC3)n2)cc1`, the Percent Effect is -10.4%.

Regarding `Cc1ccc(C)c(NC(=O)N(C)Cc2cnn(C)c2)c1`, the Percent Effect was 20.3%.

Regarding `COc1ccc(CN(Cc2cncn2C)CC2CCCO2)cc1OC` (stereo not given), the Percent Effect is -8.46%.

Take `CN(C)C(=O)CC1CC2(CCN(C(=O)N(C)C)CC2)Oc2ccccc21` (stereo not given): the Percent Effect came to 4.7%.

Take `Cc1noc(C)c1C(=O)NCC(C)N(C)C` (stereo not given): the Percent Effect is 11.2%.

Regarding `COc1ccc2c(c1)CC(NC(=O)NCc1cccs1)CO2` (stereo not given), the Percent Effect was determined as 5.91%.

Take `Cc1cc(C)n(CC2CCCN2C(=O)c2ccc3c(c2)nnn3C)n1` (stereo not given): the Percent Effect was -9.03%.

`O=C1[C@@H]2CCN(Cc3ccoc3)C[C@@H]2OCCN1Cc1cccnc1`: the Percent Effect is -11.6%.

For `CCc1nnc(CN(C)c2nc(C(C)C)nc3c2cnn3C)o1`, the Percent Effect was -1.37%.

Regarding `CCOC(=O)NC(CNC(=O)CCc1ccccn1)CC(C)C` (stereo not given), the Percent Effect was -1.48%.

On to `CC(C)c1nn(C)c(N(C)C)c1CNCCC(=O)NC1CCCC1`, for which the Percent Effect was -19.1%.

`Cc1cnn(CC2CCCN2C(=O)c2cnc3n[nH]c(C)c3c2)c1` (stereo not given): the Percent Effect amounted to 2.33%.

Turning to `O=C(c1ccnnc1)N1C[C@H]2CCC[C@@]2(COCC2CCOCC2)C1`, the Percent Effect is -6.27%.

As to `Cc1nccn1CC1CCCN1S(=O)(=O)Cc1ccccc1` (stereo not given), the Percent Effect is -9.27%.

On to `CC(C)c1n[nH]c(C2CN(C(=O)CCn3ccccc3=O)CCO2)n1` (stereo not given), for which the Percent Effect is -3.42%.

As for `Cc1ccc(C(NC(=O)CC2CCN(C(C)C)CC2)C(=O)O)cc1` (stereo not given), the Percent Effect came out at 0.454%.

For the compound `c1ccc(-c2nnn3c2COC(CNCC2CCOCC2)C3)cc1` (stereo not given), the Percent Effect was 12.3%.

Take `O=C(c1cncc(N2CCC3(CCNCC3)CC2)n1)N1CCCC1`: the Percent Effect was 12.9%.

Turning to `Cc1cc(NC(=O)NCCc2cccs2)n(C)n1`, the Percent Effect was -9.88%.

On to `Cc1nc(-c2ccco2)ccc1C(=O)N1CCCC1Cn1cccn1` (stereo not given), for which the Percent Effect was 7.74%.

For the compound `CCOCC1CN(C(=O)CS(C)(=O)=O)Cc2cnn(C)c21` (stereo not given), the Percent Effect was 1.39%.

`O=C1CC(c2ccccc2F)c2c(n3ccsc3nc2=O)N1` (stereo not given): the Percent Effect was found to be 2.76%.

As for `O=C(c1cccnc1-n1cccn1)N1CCN(CC2CC2)CC1`, the Percent Effect is -3.39%.

As for `COc1cc(C(=O)N(Cc2cnn(C)c2)C(C)C)ccc1OCC(N)=O`, the Percent Effect was 9.36%.

Take `Cc1nn(C)c(C)c1C1CCCN1CC(=O)NC(C1CC1)C1CC1` (stereo not given): the Percent Effect amounted to 4.1%.

For `Cc1nc(C2CCCN(C(=O)c3cccc4c3OCO4)C2)no1` (stereo not given), the Percent Effect was determined as 3.42%.

As for `COCCNC(=O)C(C)n1cc(Br)cn1` (stereo not given), the Percent Effect was found to be 5.02%.

As for `Cc1nc(CN2CCOC(c3nc(C(C)C)n[nH]3)C2)oc1C` (stereo not given), the Percent Effect is -4.74%.

Source of the values: ChEMBL document CHEMBL3988442, “University of Dundee, Small-Polar-MMV Screening Library” (2021).
